Laboratory results: PubChem BioAssay (NCI)
Compounds without any hit were thinned out: in the full panel of roughly 83,000, 20% have a hit.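 Note: values are percent growth. 100 is the growth of untreated cells, values between 100 and 0 indicate rising inhibition; between -100 and 0 indicates cell death.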 Activity calls are given as the source filed them. The calls were made as follows: active = growth percent below 10; inactive = the rest.

Assays:
Assay in all cases: NCI-60 one-dose screen, 48 h (100 = growth as untreated, 0 = no growth, -100 = all killed)
NCI-H23 lung = details: 10 µM
HOP-92 NSCLC = details: 10 µM
K-562 leukemia = details: 10 µM
MDA-MB-231 breast = details: 10 µM
RXF 393 renal = details: 10 µM
SNB-19 CNS = details: 10 µM
LOX IMVI melanoma = details: 10 µM
UO-31 renal = details: 10 µM
CAKI-1 renal = details: 10 µM
MOLT-4 leukemia = details: 10 µM
SR leukemia = details: 10 µM
HS 578T breast = details: 10 µM
SW-620 colon = details: 10 µM
MDA-MB-468 breast = details: 10 µM unless noted
HCT-15 colon = details: 10 µM
OVCAR-8 ovarian = details: 10 µM
M14 melanoma = details: 10 µM
SK-OV-3 ovarian = details: 10 µM
T-47D breast = details: 10 µM
SK-MEL-28 melanoma = details: 10 µM

Measured: growth

CC12OOC(C)(OO1)C2CCC(=O)NCCCNc1ccnc2cc(Cl)ccc12 (centres undefined)
active: HOP-92 NSCLC 4.9% | K-562 leukemia 4.06% | RXF 393 renal 4.73% | LOX IMVI melanoma -92.8% | UO-31 renal -99.4% | CAKI-1 renal -93.3% | SR leukemia -36.1% | MDA-MB-468 breast -52.7%
inactive: NCI-H23 lung 68.8% | MDA-MB-231 breast 82.7% | SNB-19 CNS 94.1% | MOLT-4 leukemia 34.6% | HS 578T breast 103% | SW-620 colon 18.9%

COC(=O)CCn1c(-c2ccc(-n3cc(-c4ccc(O[C@H]5O[C@@H]6OC7(C)CC[C@H]8[C@H](C)CC[C@@H]([C@H]5C)[C@@]68OO7)cc4)nn3)cc2)nc2ccccc21
inactive: NCI-H23 lung 13.6% | K-562 leukemia 21% | MDA-MB-231 breast 35% | RXF 393 renal 37.3% | HCT-15 colon 10.4% | SNB-19 CNS 24.5% | MOLT-4 leukemia 11% | HS 578T breast 30.3% | SW-620 colon 23.9% | MDA-MB-468 breast 11.1%
active: HOP-92 NSCLC 1.85% | LOX IMVI melanoma -54.5% | UO-31 renal 6.53% | SR leukemia -11.8% | OVCAR-8 ovarian 9.58%

COc1ccc(/C=C/C(=O)c2nc3ccccc3n2Cc2ccc(Br)cc2)cc1
inactive: NCI-H23 lung 61.9% | HOP-92 NSCLC 64.2% | K-562 leukemia 21.1% | RXF 393 renal 83.6% | M14 melanoma 72.5% | HCT-15 colon 38.8% | SNB-19 CNS 74.4% | MOLT-4 leukemia 20.7% | SR leukemia 25.6% | OVCAR-8 ovarian 77.5% | SK-OV-3 ovarian 91.7% | MDA-MB-468 breast 16.9%

CC1=C(COCCOC(=O)c2ccc(S(=O)(=O)F)cc2)C2=C(C)C3(CC3)[C@@](C)(O)C(=O)C2=C1
inactive: K-562 leukemia 32.6% | MOLT-4 leukemia 36% | SW-620 colon 62.3%
active: NCI-H23 lung -85.6% | HOP-92 NSCLC -29.7% | MDA-MB-231 breast -27.2% | RXF 393 renal -81.4% | SNB-19 CNS -10.6% | LOX IMVI melanoma -62.7% | CAKI-1 renal -1.85% | HS 578T breast -12.9% | T-47D breast -13.2% | MDA-MB-468 breast -87.5%

CC12CCC3(CCC(=O)NCCCNc4ccnc5cc(Cl)ccc45)[C@@](C)(OO[C@]3(C)O1)O2
active: NCI-H23 lung -43.6% | HOP-92 NSCLC 3.32% | MDA-MB-231 breast -23.4% | RXF 393 renal -47.1% | HCT-15 colon 6.51% | SNB-19 CNS 7.99% | LOX IMVI melanoma -78.1% | MOLT-4 leukemia 7.04% | SR leukemia 2.39% | OVCAR-8 ovarian -1.11% | MDA-MB-468 breast -38.3%
inactive: K-562 leukemia 14.4% | SK-MEL-28 melanoma 33.4% | SK-OV-3 ovarian 13.1% | HS 578T breast 11.4% | SW-620 colon 28.9%

C[C@H]1[C@H](OC(=O)CCC(=O)Nc2cnccn2)O[C@@H]2OC3(C)CC[C@H]4[C@H](C)CC[C@@H]1[C@@]24OO3
active: LOX IMVI melanoma -72.9% | SR leukemia 4.95%
inactive: NCI-H23 lung 25.9% | HOP-92 NSCLC 51.8% | K-562 leukemia 14.9% | MDA-MB-231 breast 83.7% | RXF 393 renal 49% | SNB-19 CNS 56.3% | SK-MEL-28 melanoma 39.7% | UO-31 renal 11% | CAKI-1 renal 42.8% | MOLT-4 leukemia 27.6% | HS 578T breast 29.2% | T-47D breast 22.1% | SW-620 colon 21.8% | MDA-MB-468 breast 50.7%

C[C@H]1[C@H](OC(=O)CCC(=O)N(CCCc2cn(-c3ccc(CN4CCOCC4)cc3)nn2)CCNc2ccnc3cc(Cl)ccc23)O[C@@H]2OC3(C)CC[C@H]4[C@H](C)CC[C@@H]1[C@@]24OO3
active: HOP-92 NSCLC -9.61% | K-562 leukemia 4.56% | RXF 393 renal 7.45% | HCT-15 colon 8.55% | LOX IMVI melanoma 7.19% | SK-MEL-28 melanoma -69.3% | MOLT-4 leukemia -4.26% | SR leukemia -17.8% | HS 578T breast 9.17%
inactive: NCI-H23 lung 45.3% | MDA-MB-231 breast 42.5% | UO-31 renal 13.1% | SW-620 colon 25.5% | MDA-MB-468 breast 29%

C[C@H]1[C@H](OC(=O)CCC(=O)N(CCCc2cn(-c3ccc(C#N)cc3)nn2)CCNc2ccnc3cc(Cl)ccc23)O[C@@H]2OC3(C)CC[C@H]4[C@H](C)CC[C@@H]1[C@@]24OO3
inactive: NCI-H23 lung 47.3% | MDA-MB-231 breast 62.9% | RXF 393 renal 40.1% | HCT-15 colon 12.1% | LOX IMVI melanoma 13.3% | CAKI-1 renal 40.8% | OVCAR-8 ovarian 22.3% | SK-OV-3 ovarian 84.4% | HS 578T breast 43% | SW-620 colon 18.2% | MDA-MB-468 breast 46%
active: HOP-92 NSCLC 7.07% | K-562 leukemia 6.77% | MOLT-4 leukemia 4.41% | SR leukemia -14.5%

CC[C@]12C=CCN3CC[C@@]4(c5ccc(OC)cc5N(C)[C@H]4[C@@](O)(C(=O)OC)[C@@H]1OC(=O)CCC[P+](c1ccc(C)cc1)(c1ccc(C)cc1)c1ccc(C)cc1)[C@@H]32
active: NCI-H23 lung -90.7% | HOP-92 NSCLC -83.2% | K-562 leukemia -13.4% | MDA-MB-231 breast -94.9% | RXF 393 renal -82.8% | HCT-15 colon -91% | LOX IMVI melanoma -89.3% | SK-MEL-28 melanoma -96.6% | UO-31 renal -97.4% | CAKI-1 renal -95.3% | MOLT-4 leukemia -45.1% | SR leukemia 5.74% | HS 578T breast -60.3% | T-47D breast -78.4% | SW-620 colon -85.2% | MDA-MB-468 breast -92.1%

CCOP(=O)(CC(F)(F)C(F)(F)F)OCC
inactive: NCI-H23 lung 50.4% | MDA-MB-231 breast 51.1% | UO-31 renal 25.1% | SK-OV-3 ovarian 111% | HS 578T breast 82.2%
active: HOP-92 NSCLC -7.91% | K-562 leukemia 5.12% | M14 melanoma -53.3% | LOX IMVI melanoma -64% | MOLT-4 leukemia 4% | SR leukemia 4.39% | OVCAR-8 ovarian -80.2% | SW-620 colon -8.33% | MDA-MB-468 breast -59.3%

CC(C)C[C@H](NC(=O)CNC(=O)C[C@H]1O[C@@H]2OC3(C)CC[C@H]4[C@H](C)CC[C@@H]([C@H]1C)[C@@]24OO3)B(O)O
active: NCI-H23 lung -2.35% | HOP-92 NSCLC -20.1% | K-562 leukemia 4% | MDA-MB-231 breast -68% | RXF 393 renal -81.6% | LOX IMVI melanoma -86.4% | MOLT-4 leukemia 1.81% | OVCAR-8 ovarian 5.76% | HS 578T breast 7.9% | SW-620 colon 1.51% | MDA-MB-468 breast -60.8%
inactive: UO-31 renal 15.5% | CAKI-1 renal 19.2% | SR leukemia 28.7%

CC12OOC(C)(OO1)C2CCC(=O)NCCNc1ccnc2cc(Cl)ccc12 (centres undefined)
inactive: NCI-H23 lung 92.6% | HOP-92 NSCLC 111% | K-562 leukemia 39.4% | MDA-MB-231 breast 96.6% | RXF 393 renal 102% | HCT-15 colon 95.2% | MOLT-4 leukemia 98.6% | SR leukemia 21.4% | SK-OV-3 ovarian 91.2% | HS 578T breast 99.8% | T-47D breast 80.8% | SW-620 colon 80.6% | MDA-MB-468 breast 82.7%
active: LOX IMVI melanoma 3.57%

COc1cc2cc(C(=O)N3C[C@@H](CCl)c4c3cc(OC(=O)N3CCN(C)[C@@H]5CSSC[C@@H]53)c3ccccc43)[nH]c2c(OC)c1OC
inactive: K-562 leukemia 10.1% | SR leukemia 18.9%
active: NCI-H23 lung -67.5% | HOP-92 NSCLC -4.54% | MDA-MB-231 breast -43.2% | RXF 393 renal -80.7% | HCT-15 colon 1.23% | LOX IMVI melanoma -32.7% | SK-MEL-28 melanoma -62.6% | UO-31 renal -33.5% | MOLT-4 leukemia 3.8% | HS 578T breast -25.5% | SW-620 colon -6.71% | MDA-MB-468 breast -80%

O=C(/C=C/c1ccccc1)c1nc2ccccc2n1Cc1ccc(Br)cc1
inactive: SK-OV-3 ovarian 28.7%
active: NCI-H23 lung -71.5% | HOP-92 NSCLC -54% | K-562 leukemia -17.2% | RXF 393 renal -94.8% | M14 melanoma -51.8% | HCT-15 colon -70.3% | SNB-19 CNS -90.1% | SK-MEL-28 melanoma -73.3% | MOLT-4 leukemia -12% | SR leukemia -19.5% | MDA-MB-468 breast -93.1%

Cc1ccc2[nH]c(=S)n(-c3ccc(F)cc3)c(=O)c2c1
inactive: NCI-H23 lung 98.7% | HOP-92 NSCLC 77.2% | K-562 leukemia 96.6% | MDA-MB-231 breast 93.1% | RXF 393 renal 98.2% | M14 melanoma 100% | SNB-19 CNS 90.3% | LOX IMVI melanoma 92.7% | SK-MEL-28 melanoma 101% | UO-31 renal 82.7% | MOLT-4 leukemia 106% | SR leukemia 103% | OVCAR-8 ovarian 103% | HS 578T breast 104% | SW-620 colon 102%

CC[C@]12C=CCN3CC[C@@]4(c5ccc(OC)cc5N(C)[C@H]4[C@@](O)(C(=O)OC)[C@@H]1OC(=O)CCCC[P+](C1CCCCC1)(C1CCCCC1)C1CCCCC1)[C@@H]32
inactive: SR leukemia 19.5%
active: NCI-H23 lung -9.66% | HOP-92 NSCLC -44.5% | K-562 leukemia 7.48% | MDA-MB-231 breast -92.8% | RXF 393 renal -73.8% | LOX IMVI melanoma -96.1% | SK-MEL-28 melanoma -86.5% | CAKI-1 renal -24.1% | MOLT-4 leukemia -5.16% | SK-OV-3 ovarian -22.3% | HS 578T breast -35% | T-47D breast 3.83% | SW-620 colon 2.08%

O=C(/C=C/c1cccc(Br)c1)c1nc2ccccc2n1Cc1ccc(F)cc1
active: K-562 leukemia 5.36% | RXF 393 renal 6.83% | HCT-15 colon -31.6% | MOLT-4 leukemia 3.41% | SR leukemia -7.31% | MDA-MB-468 breast 4.89%
inactive: NCI-H23 lung 34% | HOP-92 NSCLC 19.3% | M14 melanoma 30.7% | SNB-19 CNS 47.1% | SK-MEL-28 melanoma 50.6% | UO-31 renal 41.8% | OVCAR-8 ovarian 28.2% | T-47D breast 17.9%

CC(=C\C(=O)Oc1ccc2c3c1OC1C(O)CCC4(O)C(C2)N(CC2CCC2)CCC314)/C=C1\CCCc2ccccc21 (centres undefined)
inactive: NCI-H23 lung 64.3% | HOP-92 NSCLC 34.2% | K-562 leukemia 19.7% | MDA-MB-231 breast 75.3% | RXF 393 renal 37.7% | SK-MEL-28 melanoma 17.1% | UO-31 renal 33.8% | MOLT-4 leukemia 31.1% | OVCAR-8 ovarian 76.9% | SK-OV-3 ovarian 80.9% | HS 578T breast 59.8% | T-47D breast 24.4% | SW-620 colon 28.4%
active: LOX IMVI melanoma 5.47% | MDA-MB-468 breast -15.4%

CCOC(=O)C1=C(Nc2ccccc2)C(=O)OC12C(=O)Nc1ccccc12 (centres undefined)
inactive: NCI-H23 lung 97.3% | HOP-92 NSCLC 101% | K-562 leukemia 95.5% | MDA-MB-231 breast 104% | RXF 393 renal 119% | M14 melanoma 105% | HCT-15 colon 105% | LOX IMVI melanoma 94.3% | SK-MEL-28 melanoma 107% | UO-31 renal 73.2% | MOLT-4 leukemia 108% | SR leukemia 97.3% | SK-OV-3 ovarian 104% | HS 578T breast 106% | T-47D breast 110% | SW-620 colon 97.1% | MDA-MB-468 breast 129%
